Sampled rows, rich in hits. Any-hit rate of the full collection: about 3.2%.
A3A deaminase: blocks human APOBEC3A ssDNA deamination; P31941; inhibition, % at 20 µM; 330,000 compounds, 0.41% hits; recombinant A3A, FAM/TAMRA ssDNA deamination fluorescence;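 active = at least 40% inhibition at 20 µM here, with at most 30% in a related deaminase screen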;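 also: plate controls were A3A with DMSO for no effect and wells lacking A3A enzyme for full effect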
APOBEC3G inh: inhibitors of human APOBEC3G DNA deaminase; recombinant A3G, ssDNA deamination FAM/TAMRA fluorescence; inhibition, % at 20 µM; 330,000 compounds, 0.28% hits;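 active = inhibition of at least 40% at 20 µM, with no more than 30% in the related APOBEC3A deaminase screen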;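 also: plate controls were DMSO wells with A3G for no effect and wells lacking A3G enzyme for full effect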
Target sequence (Q9HC16 whole entry, looked up): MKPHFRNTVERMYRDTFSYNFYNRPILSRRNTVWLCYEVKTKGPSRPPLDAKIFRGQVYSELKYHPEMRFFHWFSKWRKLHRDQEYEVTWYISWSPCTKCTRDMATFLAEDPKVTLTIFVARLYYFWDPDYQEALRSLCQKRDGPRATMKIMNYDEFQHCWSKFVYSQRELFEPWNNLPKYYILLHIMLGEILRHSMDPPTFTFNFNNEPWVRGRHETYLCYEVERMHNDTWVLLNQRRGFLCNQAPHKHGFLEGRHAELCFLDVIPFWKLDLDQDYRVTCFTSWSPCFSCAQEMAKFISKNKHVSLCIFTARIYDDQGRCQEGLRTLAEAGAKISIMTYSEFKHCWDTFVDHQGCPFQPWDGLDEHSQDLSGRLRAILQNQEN
AHR activator: activates the human aryl hydrocarbon receptor; P35869; AHR-responsive luciferase reporter cells, luminescence; activation, % at 5 µM; 320,000 compounds, 2.5% hits; AID 2796; in the data active = activation above about 47%;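 also: 0% = vehicle wells and 100% = reference agonist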
NTR1 ag: agonists of human neurotensin receptor NTR1 | P30989 | NTR1-U2OS beta-arrestin-GFP spot imaging, agonist mode | activation, % at 20 µM | 330,000 compounds, 0.17% hits | AID 493036;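 active = activation at or above 40% of the spot to cytoplasm intensity ratio, with at least 20 cells analyzed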;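 also: 0% = DMSO without peptide and 100% = 100 nM NTR1 peptide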
APOBEC3A confirm: APOBEC3A (human) deaminase inhibition, confirmed; shares compounds with A3A deaminase; inhibition, % at 20 µM; recombinant A3A, ssDNA deaminase UDG fluorescence assay; 1,400 compounds, 63% hits;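 active = inhibition reaching a set limit, 80% of the first screen's cutoff, at 20 µM in any replicate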;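 also: plate controls were DMSO wells with A3A for no effect and wells lacking A3A enzyme for full effect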
UDG ctr A3A: counter-screen for APOBEC3A inhibitors: UDG | UDG counterscreen, FAM/TAMRA uracil oligo fluorescence | 1,000 tested, under 10 active | inhibition, % at 20 µM | shares compounds with A3A deaminase | AID 504714; call rule not given here
Starred values were filed as active, the others as inactive.

COc1cccc(NC(=O)c2ccc3c(c2)OCCO3)c1 was read as A3A deaminase 4, APOBEC3G inh 4 and NTR1 ag -1.
CC1=C(C(=O)OCCBr)C(c2cccc3ccccc23)NC(=O)N1 (configuration not stated) was read as A3A deaminase -5, APOBEC3G inh -5, AHR activator 3 and NTR1 ag 0.
Screening CCn1c(N2CCN(CC(=O)c3c(C)n(C)c4ccccc34)CC2)nc2c1c(=O)[nH]c(=O)n2C returned A3A deaminase 49*, APOBEC3G inh 11, AHR activator -2, NTR1 ag -1 and APOBEC3A confirm 20.
CC(=O)Oc1oc(-c2ccccc2)nc1C=Nc1ccc(N(C)C)cc1 was read as A3A deaminase -4, APOBEC3G inh -5, AHR activator 5 and NTR1 ag 5.
CC(OC(=O)CCCN=C1NS(=O)(=O)c2ccccc21)C(=O)NC1CCCCC1C (configuration not stated) was read as A3A deaminase 51*, APOBEC3G inh 12, AHR activator 7, NTR1 ag 1 and APOBEC3A confirm 2.
`Cc1ccccc1C(=O)N1CCC(C(=O)N(CC(C)C)c2c(N)n(Cc3ccccc3)c(=O)[nH]c2=O)CC1` gave A3A deaminase 1, APOBEC3G inh -7, AHR activator -1 and NTR1 ag -1.
CCOC(=O)c1ccc2c(c1)n(CC)c(/C=C/N(C)c1ccccc1)[n+]2CC was read as A3A deaminase 57*, APOBEC3G inh 17, AHR activator 2, NTR1 ag 3, APOBEC3A confirm 79* and UDG ctr A3A 3.
`CCCCN(C(=O)c1cc(-c2ccco2)nc2ccccc12)c1c(N)n(CCCC)c(=O)[nH]c1=O` gave A3A deaminase 39, APOBEC3G inh 15, AHR activator 7 and NTR1 ag 0.
For COc1ccc(CC(=O)Nc2cccc(/C(C)=N/NC(=O)c3cccc([N+](=O)[O-])c3)c2)cc1 the results were A3A deaminase 72*, APOBEC3G inh 1, AHR activator 22, NTR1 ag 5 and APOBEC3A confirm 1.
For C[C@H]1CN([C@@H](C)CO)C(=O)c2cccc(NS(=O)(=O)c3cn(C)cn3)c2O[C@H]1CN(C)S(C)(=O)=O the results were A3A deaminase 1, APOBEC3G inh 4, AHR activator -2 and NTR1 ag -2.
For CCN1CCN(c2ccc(S(=O)(=O)N3CCCCC3)cc2NC(=O)/C=C/c2ccc(F)cc2)CC1 the results were A3A deaminase 61*, APOBEC3G inh 22, AHR activator 0, NTR1 ag 2, APOBEC3A confirm 64* and UDG ctr A3A 0.
For CCOc1ccc(NC(=O)C2CCCN2C(=O)Oc2ccccc2)cc1 (configuration not stated) the results were A3A deaminase 73*, APOBEC3G inh 20, AHR activator -2, NTR1 ag -1, APOBEC3A confirm 78* and UDG ctr A3A -2.
`O=C(Nc1ccc(-c2ccccc2)cc1)c1ccco1` gave A3A deaminase 42*, APOBEC3G inh 22, AHR activator 0, NTR1 ag 2 and APOBEC3A confirm 26.
`CCS(=O)(=O)c1ccc(C(=O)Nc2ccccc2OC)c(Cl)c1Cl` gave A3A deaminase -2, APOBEC3G inh -5, AHR activator 30 and NTR1 ag 0.
CCCCN(C(=O)c1ccc([N+](=O)[O-])o1)c1c(N)n(CC(C)C)c(=O)[nH]c1=O was read as A3A deaminase 44*, APOBEC3G inh 9, AHR activator 11, NTR1 ag 2 and APOBEC3A confirm 9.
Screening O=C(Cn1c(=O)n(Cc2ccco2)c(=O)c2c3c(sc21)CCCCC3)Nc1ccccc1 returned A3A deaminase 49*, APOBEC3G inh 20, AHR activator 4, NTR1 ag 2 and APOBEC3A confirm 55*.
`NC(=O)C[N+]1(CC#CC(O)(c2ccccc2)c2ccccc2)CCCC1` gave A3A deaminase 51*, APOBEC3G inh 18, AHR activator 0, NTR1 ag -2, APOBEC3A confirm 71* and UDG ctr A3A 3.
`O=C(OCc1cc(=O)n2c(n1)sc1ccccc12)c1ccc(O)cc1` gave A3A deaminase 21, APOBEC3G inh 10, AHR activator 12 and NTR1 ag 0.
`Cc1ccc(S(=O)(=O)/C(C#N)=C/c2c(N3CCN(C)CC3)nc3ccccn3c2=O)cc1` gave A3A deaminase -1, APOBEC3G inh 13, AHR activator 0 and NTR1 ag 1.

Bioassay records: PubChem, several laboratories
